# Compound activity deposited in PubChem BioAssay by National Center for Advancing Translational Sciences (NCATS).
# This is a sample that favours compounds with a hit; in the whole collection about 9% have one here.
# HTT cytoprotect – Huntington cell model cytoprotection by ATP luminescence; PC12 HTT-Q103 induced, cytoprotection, ATP luminescence, 40 h; Potency, µM (doses to about 56.4 µM), without a hit: cytoprotection (ATP increase), most hits filed as activators; 230,000 tested, 0.14% active; AID 1471; note: % of control where 0% means no effect; nearly all actives have a fitted effect of over 45% in size
#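 Compounds were screened for protection of PC12 cells against cell death after tebufenozide induction (100 nM final) of mutant Huntingtin exon 1 (Q103) fused to GFP.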
# HPGD block – blocks human HPGD enzyme activity. AID 894. Potency, µM, for the others: at the highest dose activity change, negative = inhibition, usual class: inhibitors. purified HPGD, NADH fluorescence kinetic, PGE2 substrate. P15428. 150,000 tested, 4.3% active; active = well fitted inhibition curve with a large enough effect, not every such curve was filed as active; inconclusive = small, poorly fitted or top-dose-only effect, or another doubt; inactive = no such curve, though single readings can be large or run the other way; note: % is set by controls: 0 for no effect and ±100 for the full control effect
# Target sequence (P15428 whole entry, looked up): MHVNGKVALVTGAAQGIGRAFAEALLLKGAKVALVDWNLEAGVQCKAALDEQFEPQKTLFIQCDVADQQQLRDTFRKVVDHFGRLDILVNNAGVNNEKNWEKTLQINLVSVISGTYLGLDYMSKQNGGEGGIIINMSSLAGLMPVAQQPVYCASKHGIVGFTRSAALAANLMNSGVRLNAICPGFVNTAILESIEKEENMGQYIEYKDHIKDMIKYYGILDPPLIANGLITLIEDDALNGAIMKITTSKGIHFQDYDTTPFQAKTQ
#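 NADH formation kinetics: reaction with 30 uM PGE2 and 1 mM NAD+ (final), 20 nM enzyme, Tris-HCl pH 8 with Tween 20, after 15 min compound preincubation at room temperature. Fluorescence change, last versus first of five reads.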
# LMNA splice mod – changes lamin A minigene splicing in HeLa cells | HeLa LMNA splicing GFP/RFP minigene ratio, 48 h | Potency, µM (titrated, usually from 46.1 µM), for the others: at the top dose ratio change, negative = inhibition, usual class: inhibitors | 200,000 tested, 0.01% active | AID 1487; active = well fitted inhibition curve with a large enough effect in the signal ratio, with a control signal flat, not every such curve was filed as active; inconclusive = small, poorly fitted or top-dose-only effect, or effect the other way, or a change in a side signal; the % refers to the signal ratio; note: % is set by controls: 0 for no effect and ±100 for the full control effect
#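 S3 HeLa stable clones carrying a lamin A-EGFP splicing minigene plus DsRed2 were seeded at 600 cells/well in Opti-MEM with 2% FBS, pin-dosed and incubated 48 h at 37°C. Acumen cytometry (488 nm) gave the GFP/RFP total-intensity ratio.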
# KinaseGlo FLuc – Kinase-Glo luciferase inhibition (counter-screen) | Potency, µM (titrated, usually from 38.3 µM), inactives show at the top dose activity change, negative = inhibition, hits mostly inhibitors | 200,000 tested, 0.28% active | Q27757 | Kinase-Glo luciferase, ATP luminescence, 8 min; note: % is set by controls: 0 for no effect and ±100 for the full control effect; nearly all actives have a fitted effect of over 60% in size
#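 Compound is pinned into ATP-containing buffer (10 uM ATP, imidazole pH 7.2, 7 mM MgCl2). Kinase-Glo luciferase reagent is then added. Light output is recorded following an 8-min room-temperature incubation.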
# HTT aggregate – mutant huntingtin aggregation inhibition; PC12 HttQ103-GFP aggregates, Acumen cytometry, 40 h; Potency, µM (doses to about 46.1 µM), inactives show top-dose activity change, negative = inhibition, usual class: inhibitors; 220,000 tested, 1.1% active; AID 1688; note: % is set by controls: 0 for no effect and ±100 for the full control effect; nearly all actives have a fitted effect of over 60% in size
#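 Using laser scanning cytometry, GFP-positive aggregates were counted after lysis of PC12 cells induced with 100 nM tebufenozide to express HTT exon 1 Q103–GFP. Compounds were tested in titration.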
# ALDH1A1 block – ALDH1A1 (human) enzyme inhibition | Potency, µM (series often up to 75.3 µM), without a hit: at the highest dose activity, negative = inhibition, most hits filed as inhibitors | Purified ALDH1A1, NADH fluorescence, propionaldehyde substrate | 220,000 tested, 7.3% active; active = well fitted inhibition curve with a large enough effect, not every such curve was filed as active; inconclusive = small, poorly fitted or top-dose-only effect, or another doubt; inactive = no such curve, though single readings can be large or run the other way;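 note: plate controls were no enzyme wells and a reference inhibitor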
# Active calls of the source: *; ? = inconclusive; / = not tested or not shown; ! = a repeat was not active; [ ] = another dose, or the depositor's remark. Unless noted, calls come from the whole dose curve; as a rule, active = well fitted curve in the direction sought with a large enough effect; inconclusive = small, poorly fitted or top-dose-only effect, or another doubt; inactive = no such curve, though single readings can be large; an effect the other way counts as inactive or inconclusive. Potency is the fitted concentration of half-maximal effect.
SMILES,HTT cytoprotect,HPGD block,LMNA splice mod,KinaseGlo FLuc,HTT aggregate,ALDH1A1 block
COc1cc(C=C2C(=O)NC(=O)NC2=O)ccc1O,1%[10 µM],/,/,/,-13%[9.22 µM],19µM*
Cc1cc(C=O)c(C)n1C1CCCCC1,0%,-7%,-2%,1%,9%[1.84 µM],22µM*
CCC/C=C/C=C/C(=O)OC1/C(=C/C(=O)OC)CC2CC(C(C)O)OC(=O)CC(O)CC3CC(OC(C)=O)C(C)(C)C(O)(CC4C/C(=C/C(=O)OC)CC(/C=C\C(C)(C)C1(O)O2)O4)O3 (stereo not drawn),1%,/,/,/,3%,/
COc1ccc(C(=O)Nc2sc3c(c2C(=O)O)CC(C)(C)OC3)cc1,/,?,?,-1%,-5%,20µM*
CC(C)(C)P(=O)(NCc1ccccc1)c1ccccc1 (stereo not drawn),-10%,/,/,3%,11%,2%
CC(C)c1cc2c(c(O)c1O)[C@]1(C(=O)O)CCCC(C)(C)C1CC2 (stereo partly drawn),-45%,3.2µM*,/,-8%,/,16µM*
Cn1cnc([N+](=O)[O-])c1Sc1ccc([N+](=O)[O-])cc1,14%,/,/,1%,-1%[9.22 µM],7.9µM*
CCOC(=O)N(c1ccccc1)P1(=S)OCC(C)O1 (stereo not drawn),14%,-17%,-5%,1%,4%,-3%
NC(=O)c1sc2nc3c(c(-c4cccs4)c2c1N)CCCC3,16µM*,?,?,-3%,/,?
C=CCN1C(=O)NC(=O)/C(=C/c2cccn2C)C1=O,0%,-23%,16%,5%,11%,4%
COc1cccc(NC(=O)CN2CC(c3ccccc3)CC2=O)c1 (stereo not drawn),-19%,-11%,-3%,0%,7%,11%
O=c1[nH]c(=O)n(CC2CCCO2)c(O)c1/C=C1\C=Nc2ccccc21 (stereo not drawn),18%[10 µM],-24%,-14%,-1%,32%[9.22 µM],14µM*
CCOC(=O)c1sc(/N=C/c2c(O)n(-c3cccc(C)c3)c(=O)[nH]c2=O)c(C#N)c1C,6%[10 µM],-21%,?,0%,-5%,?
Cn1c(O)c(/C=C/C=Nc2ccccc2)c(=O)n(C)c1=S,4%[10 µM],/,-17%,/,-26%,13µM*
CCN(CC)C(=O)c1ccc(NC(=O)CSc2nnnn2-c2cc(OC)ccc2OC)cc1,-2%,8.9µM*,-12%,-2%,-16%,8.9µM*
Fc1ccc(C(OCCN2CCN(CCCc3ccccc3)CC2)c2ccc(F)cc2)cc1,-99%,-15%,?,-3%,25µM*,-18%
O=C(c1ccc(Cl)cc1)C1CCCN(Cc2cccc3cnccc23)C1 (stereo not drawn),-25%,/,/,/,20µM*,1%
Cn1cc2c([N+](=O)[O-])cc([N+](=O)[O-])cc2n1,-42%,/,-4%[46 µM],-7%,21%,?
O=C(N/N=C/C1C(=O)NC(=S)N(c2ccccc2)C1=O)c1cc(Br)c(O)c(Br)c1 (stereo not drawn),-37%,/,/,1%,19%,13µM*
CCS(=O)(=O)N1N=C(c2cccc(NS(C)(=O)=O)c2)CC1c1ccccc1 (stereo not drawn),7%,/,?,0%,-6%,13µM*
CC(C)(C)C(=O)C1C(=O)c2ccccc2C1=O,-52%,-11%,/,/,/,16µM*
O=c1[nH]c(=O)n(CCc2ccc(F)cc2)c(O)c1C=NCc1ccc2c(c1)OCO2,5%[10 µM],?,-9%,5%,1%,11%
CCCCCSc1cc(OC)c(CCN(C)C)cc1OC,-28%,-12%,5%,-3%,?,-6%
CN(C)c1ccc(N)cc1,-153%,-7%,/,/,/,14µM*
C=CCn1c(O)c(C(CC)=Nc2cc(OC)ccc2OC)c(=O)[nH]c1=O,-18%[0.074 µM],-29%,-9%,2%,2%,?
Cc1cc(/C=C2\C(=O)NC(=S)N(C)C2=O)c(C)n1C1CCCCC1,-1%[10 µM],-1%,-8%,-3%,12%,-8%
N#CC(c1ccc(O)cc1)N1CCCCC1 (stereo not drawn),5%,-17%,4%,-2%,7%,4.5µM*
O=C(Oc1ccccc1)c1ccccc1O,?,?,/,/,/,-6%
O=C(O)c1ccc2c(c1)C1C(Cl)C(Sc3ccccc3[N+](=O)[O-])CC1C(c1cccc([N+](=O)[O-])c1)N2 (stereo not drawn),/,/,/,2%,?,?
